# From PubChem BioAssay (NCATS)
# Results filed as inconclusive are left out. Where a call stands in place of a potency, no number is given. Calls of active or inactive are those of the source. Calls follow the shape of the dose curve; as a rule, active = well fitted cell-killing curve with a large enough effect; inconclusive = small, poorly fitted or top-dose-only effect, or effect the other way; inactive = flat fitted curve, though single readings scatter. Where a SMILES comes first, the peptide text is derived from it. [ ]: non-standard residue; d: D form. ξ: configuration not given here. ξTyr(βOH) = NC(C(=O)O)C(O)c1ccc(O)cc1
# Test system: Es-2
# Assay: Primary qHTS to identify gynecologic anti-cancer compounds using libraries of approved drugs and bioactive compounds (AID 1345084); also: nearly all actives have a fitted effect of over 55% in size
# Details: Gynecologic cancer cell panel viability, ATPlite luminescence, 48 h; series mostly up to 57.5 µM
# Method in brief: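 ATP-based viability (ATPlite), 1,000 cells/well, 16 h pre-incubation, 48 h compound at 37 C, 5% CO2, 15 min RT before read.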
# Potency is read from the fitted curve at half-maximal effect.
SMILES,Potency,"activity change, negative = cytotoxicity"
NC1(c2ccc(NC(=O)c3ccnc(-c4cc(C(=O)O)ccn4)c3)cc2)CC1,inactive,–
CCCC/C=C\CCCCCc1cc(=O)c2ccccc2n1C,inactive,–
COCc1c(O)c(C(=O)O)c(C)c2c1OC(=O)c1c(C)cc(O)c(CO)c1O2,inactive,–
C/C=C/C=C/C1=C2C(=O)C3(C)C4C(C(=O)CC(O)/C=C/C)=C(O1)C1(C)C2C2(C)OC1(O)C4(C)OC23O (stereo not given),inactive,–
CC12CC(O)C(O)C=C1c1cc(O)cc(O)c1C(=O)O2 (stereo not given),inactive,–
C=C1C2(C)CC3C4(C)C=CC(=O)OC(C)(C)C4CCC3(C)C1(C(=O)OC)C(=O)C(C)(O)C2=O (stereo not given),inactive,–
CC1(C)[C@H]2C[C@H](C/C=C\CCCC(=O)O)[C@@H](NC(=O)c3csc4ccc(O)cc34)[C@@H]1C2,inactive,–
CC(C)c1ccc2c(c1)CCC1[C@](C)(C(=O)O)CCC[C@]21C (stereo not given in full),inactive,–
C[C@@H]1O[C@@H](OC(=O)Cc2ccccc2)[C@H](O)[C@H](O)[C@H]1O,inactive,–
Cn1cc(-c2c[nH]c3ncnc(N4CCOCC4)c23)cn1,inactive,–
CC(C)C1NC(=O)C(CC2(O)c3ccccc3N3C(=O)C(Cc4ccccc4)NC32)NC1=O (stereo not given),inactive,–
C[C@@]12CC3(S(=O)(=O)O)OC(O1)[C@]1(COC(=O)c4ccccc4)[C@H]3C[C@]21O[C@@H]1O[C@H](CO)[C@@H](O)[C@H](O)[C@H]1O,inactive,–
CC(C)C1NC(=O)CNC(=O)C2CCCN2C(=O)C(Cc2c[nH]c3ccccc23)NC(=O)CNC(=O)C(C(O)c2ccc(O)cc2)NC(=O)CNC1=O (stereo not given) (cyclo(G[ξTyr(βOH)]GWPGV); configuration not given here),inactive,–
CC(=C\C(C)O)/C=C(\C)C(=O)CC1CC(CC(N)=O)CC(=O)O1 (stereo not given),inactive,–
CC(=O)OCC1=CCC2C(C)(C)CCCC2(C)C12CCC(C)(CC(=O)O)O2 (stereo not given),inactive,–
C[C@H]1CC[C@H]2[C@@H](C=C[C@@](C)(O)[C@]2(C)C(=O)CCO)C1,inactive,–
CC1=C(CO)CC(C(C)C2CCC3C4CC=C5CC(OC6OC(COC7OC(CO)C(O)C(O)C7O)C(O)C(O)C6O)CC(O)C5(C)C4CCC23C)OC1=O (stereo not given),inactive,–
CC(=O)c1c(C)cccc1O[C@@H]1O[C@H](CO)[C@@H](O)[C@H](O)[C@H]1O,inactive,–
C/C1=C\CC[C@]2(C)O[C@H]2C(=O)c2c(C)coc2C1,11.2 µM (active),–
CNc1nc(C)nc(N[C@H]2CCC[C@@H](C(=O)NCc3ccc(C#N)cc3C(F)(F)F)C2)n1,inactive,–
CC(=O)O[C@@H]1[C@@H](O)[C@H](C)O[C@@H](O[C@H]2[C@@H]3C=CO[C@@H](O[C@@H]4O[C@H](CO)[C@@H](O)[C@H](O)[C@H]4OC(C)=O)[C@@H]3[C@@]3(CO)O[C@@H]23)[C@@H]1OC(=O)/C=C/c1ccc(O)cc1,inactive,–
CCC1=C(C)C(=O)C(C)CC12C(=O)CCC2C(=O)O (stereo not given),inactive,–
Nc1ncnc2c1c(COc1cccc(Cl)c1)nn2C1CCOCC1,inactive,–
CC1(C)CC[C@]2(C(=O)O[C@@H]3O[C@H](CO)[C@@H](O)[C@H](O)[C@H]3O)CC[C@]3(C)C(=CCC4[C@@]5(C)CC[C@H](O[C@@H]6O[C@H](C(=O)O)[C@@H](O[C@@H]7O[C@H](CO)[C@@H](O)[C@H](O)[C@H]7O)[C@H](O)[C@H]6O[C@@H]6O[C@H](CO)[C@@H](O)[C@H](O)[C@H]6O)C(C)(C)C5CC[C@]43C)C2C1 (stereo not given in full),–,-12.1% [at 11.6 µM] (inactive)
C=C(C(=O)OC)[C@]12O[C@@](C)(CC[C@@]3(O)/C(=C\C)C(=O)O[C@]3(C)C[C@@H]1OC(=O)C(CO)CN1CCCC1C(=O)O)CC2=O (stereo not given in full),inactive,–
COc1cc(/C=C/C(=O)O[C@H]2[C@@H]3C=CO[C@@H](O[C@@H]4O[C@H](CO)[C@@H](O)[C@H](O)[C@H]4O)[C@@H]3[C@@]3(CO)O[C@@H]23)ccc1O,inactive,–
COC1OC(=O)C2=C1C1(C)CCCC(C)(C)C1CC2O (stereo not given),inactive,–
C/C1=C\CC(C)(C)/C=C/C/C(C(=O)O)=C/CC1,inactive,–
CC1CCC2(NC1)OC1C(O)C3C4CCC5CC(O[C@@H]6O[C@H](CO)[C@@H](O)[C@H](O)[C@H]6O[C@@H]6O[C@@H](C)[C@H](O)[C@@H](O)[C@H]6O)CCC5(C)C4CCC3(C)C1C2C (stereo not given in full),inactive,–
O=C(O)/C=C/c1ccc2occc2c1O[C@@H]1O[C@H](CO)[C@@H](O)[C@H](O)[C@H]1O,inactive,–
